# Bioassay records as filed in PubChem.
# The list is not random: actives were taken first. Their share in the collection is about 1.9%.
# Ba/F3 V617F tox: reduce viability of Ba/F3 cells dependent on JAK2V617F. Ba/F3 EpoR-JAK2V617F viability, ATP luminescence. inhibition, % at 5.6 µM. 220,000 tested, 1.1% active. AID 1446;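 active means inhibition above the campaign mean plus 3 SD over all tested compounds, cut at about 24% in these data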;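 further: cytokine-independent growth of Ba/F3 cells driven by EpoR plus mutant JAK2; 0% = DMSO-treated cells and 100% = JAK inhibitor I control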
# IEC-6 cytotox: counter-screen for KLF5 inhibitors: cytotoxicity in IEC-6 cells; IEC-6 cytotoxicity, luminescence viability; inhibition, % at 5 µM; 290,000 tested, 0.78% active; in the data active means inhibition above about 22%;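 further: 0% = plate median of test compound wells and 100% = cytotoxic reference compound wells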
# BaF3 tox: counter-screen for JAK2V617F inhibitors: parental Ba/F3 viability inhibitors. CellTiter-Glo ATP luminescence. inhibition, % at 5.6 µM. 220,000 tested, 1.1% active. AID 1486;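 active means inhibition above a per-campaign cutoff, the mean inhibition of all tested compounds plus 3 SD, cut at about 27% in these data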;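 further: 0% = DMSO wells and 100% = JAK Inhibitor I control wells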
# KLF5 inhibitor: suppresses KLF5 promoter-driven expression; inhibition, % at 5 µM; DLD-1 KLF5 promoter-luciferase reporter, luminescence; 290,000 tested, 0.23% active; AID 1700;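 active means inhibition above a per-plate limit of that plate's mean compound inhibition plus 3 SD, cut at about 60% in these data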;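 further: 0% = DMSO wells and 100% = LY294002 at 200 µM; higher means less KLF5 promoter-driven luciferase light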
# APP transl inh: APP translation inhibition; SH-SY5Y APP 5'UTR-luciferase reporter, luminescence; inhibition, % at 2 µM; 190,000 tested, 0.82% active; AID 1285;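 active means inhibition above a set limit, derived from the sample mean plus 3 SD, cut at about 45% in these data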
# Starred values were filed as active, the others as inactive; . = no result shown.
SMILES,Ba/F3 V617F tox,IEC-6 cytotox,BaF3 tox,KLF5 inhibitor,APP transl inh
O=C(CSc1ccc2c(c1)OCCO2)Nc1cccnc1,-4.5,-4.3,-3.2,-15.4,-1.9
C=CCNC(=S)N/N=C(\C)c1ccccn1,98.4*,91.4*,91.2*,53.7,93.0*
O=C(O)Cc1ccc(OCc2ccc(Cl)nc2)cc1,-2.7,-1.8,5.2,-6.5,-29.0
CCCCCn1ccc(=N)cc1,67.4*,-4.7,62.2*,-15.3,7.0
Cc1cc(NC(=O)CSc2nnc(-c3ccccc3)c(-c3ccccc3)n2)no1,-1.6,-4.0,3.2,-3.1,62.7*
CC(=C\c1ccccc1)/C=C1/SC(=S)N(CCCC(=O)O)C1=O,.,-4.1,.,-17.2,.
CN1C(=O)C(O)(CC(=O)c2cccnc2)c2ccccc21 (stereo not given),4.8,7.5,4.8,-16.9,7.8
CCCCc1c(C)c(C#N)c2nc3ccccc3n2c1Cl,-4.5,2.7,3.7,-15.8,81.6*
CCCC1(c2ccccc2)NC(=O)N(CC(=O)Nc2cc(OC)cc(OC)c2)C1=O (stereo not given),.,3.9,.,-17.9,.
Nc1cc[n+](CC(=O)c2ccc3c(c2)OCCO3)cc1,90.0*,-3.5,71.1*,-30.0,-17.8
O=c1[nH]c2ccccc2nc1NCc1ccccc1,.,9.2,.,-25.4,.
N/C(=N\OC(=O)c1ccc(=O)n(Cc2ccccc2)c1)c1ccccn1,0.5,-1.2,9.8,-49.2,-1.8
O=C(O)c1c(-c2ccc(Cl)cc2)cn2ccccc12,-2.8,1.3,53.2*,-5.1,-15.8
Clc1ccc(-c2c[n+](Cc3ccc(Cl)c(Cl)c3)c3n2CCC3)cc1,25.5*,-0.3,39.5*,-0.2,-6.7
Cc1c(C(C)C)c(=O)n(-c2ccc(S(=O)(=O)N3CCOCC3)cc2)n1C,-0.6,2.9,10.6,3.9,11.8
CCOc1ccc2c(c1)c(N=NC(=N)N)c(O)n2C,43.9*,13.0,68.8*,-19.0,-2.3
O=C1c2cccc3cccc(c23)C(=O)N1c1nccs1,-2.9,-4.1,3.4,-15.6,6.7
Cc1ccc(/C(C#N)=C\c2ccc(N3CCOCC3)o2)cc1,1.7,1.5,36.4*,-40.8,7.8
CC(=O)c1ccc(OC(C)C)c(CC(C(N)=O)C(N)=O)c1,0.6,-2.8,4.8,-45.2,46.0*
COc1ccc(CNC(C)C2COc3ccccc3O2)c(OC)c1 (stereo not given),0.8,3.0,95.9*,-7.0,7.7
CC1(C)Cc2nc(-c3ccccc3)nc(SCC(O)CO)c2CO1 (stereo not given),0.7,3.2,61.5*,-27.1,.
CCOC(=O)c1sc(NS(=O)(=O)c2ccccc2Cl)nc1C,4.2,3.1,51.3*,-2.6,-8.1
CSc1ccc(Cl)c(C(=O)NCCCn2ccnc2)c1,.,-1.1,.,-36.0,.
COc1ccc(CN2CCN(C3CCC3)CC2CCO)cc1C (stereo not given),.,-0.9,.,-27.8,.
CCn1nc(C)c(NC(=O)Nc2cccc(Cl)c2Cl)c1C,-0.5,4.7,2.3,-2.1,-2.2
SMILES,Ba/F3 V617F tox,IEC-6 cytotox,BaF3 tox,KLF5 inhibitor,APP transl inh
O=C(CC1(O)C(=O)N(Cc2cccc3ccccc23)c2ccccc21)c1cccnc1 (stereo not given),68.1*,12.0,54.3*,-29.4,55.8*
COc1ccc(C(=O)N/N=C\c2coc3ccccc3c2=O)cc1,-2.5,-7.1,0.3,-32.4,.
COc1ccc(C(=O)/C=C2/c3ccccc3CC(C)(C)N2C)cc1,3.5,13.4,4.4,4.0,47.9*
COc1ccc(/C=C/C2=CCN(Cc3ccc(OC)cc3)CC2)cc1,16.4,-5.3,37.7*,5.4,12.7
O=C1N(Cc2cccc(Cl)c2)C[C@@H]2C[C@@H](c3ccc4nonc4c3)N3CCC[C@@]123,5.9,12.2,2.3,3.3,15.4
CC(=O)Nc1ccc(S(=O)(=O)N2c3ccccc3C(C)=CC2(C)C)cc1,64.1*,88.2*,63.7*,92.5*,89.0*
CC(C)C[C@H](NC(=O)c1nc[nH]c1C(=O)N1CCN(C(=O)OC(C)(C)C)CC1)C(=O)OC(C)(C)C,3.1,-4.0,-2.6,31.0,51.7*
O=C(OCc1ccccc1F)c1cc2ccccc2cc1O,.,-3.7,.,-14.1,.
COc1ccccc1CC(=O)NCCN1CCCCC1,.,-5.3,.,-16.2,.
CC(C)(CNC(=S)NCCc1ccccc1)CNC(=S)NCCc1ccccc1,-2.2,-2.8,4.0,-25.6,2.8
CCCOc1ccc2nc(NC(=O)OC)[nH]c2c1,77.9*,81.2*,74.7*,59.8,85.9*
CC(=O)Nc1ccccc1NC(=O)C(F)(F)F,-2.7,2.7,1.0,-10.5,-22.6
CCN1/C(=C\C(=S)Nc2ccccc2)Sc2ccccc21,-2.4,10.7,6.8,-27.0,-63.2
Oc1ccc(Nc2nc(-c3ccccc3)nc3ccccc23)cc1,.,0.1,.,-26.1,.
CC1=CC(C)(C)N(S(=O)(=O)c2ccc(F)cc2)c2ccccc21,-0.2,-5.8,2.2,-20.9,18.4
CCn1c(=O)[nH]c2ccccc2c1=O,-3.0,-6.5,-2.8,-12.5,7.4
Nc1ccccc1C#Cc1ccccc1,13.6,0.5,35.3*,-108.9,-118.9
COc1ccc(NC(=O)c2ccc(NS(=O)(=O)c3c(C)noc3C)cc2)cc1OC,-0.4,-13.4,96.5*,-23.3,18.5
COc1cccc(OCCNC(=O)c2ccc(C)cc2)c1,.,-4.7,.,-28.3,.
O=C(Nc1ccc(Nc2ccccc2)cc1)C(Cl)(Cl)Cl,-3.7,-5.9,50.2*,-25.6,5.6
CC(C)c1nc2sc3c(=O)n(N)cnc3c2c2c1COC(C)(C)C2,-1.9,2.4,5.5,-28.2,-23.9
COc1ccccc1C(c1c(N)n(C)c(=O)n(C)c1=O)C(C)[N+](=O)[O-] (stereo not given),-3.6,-7.5,3.4,-1.4,.
Cc1ccc(S(=O)(=O)NCc2ccncc2)cc1C,48.0*,11.1,75.1*,-18.2,-3.2
Cc1ccc(-c2nc(CS(=O)CC(=O)NCCN3CCCCC3C)c(C)o2)cc1 (stereo not given),.,-2.0,.,-17.1,.
CCN(CC)c1ccc(/C=C2\SC(=O)N(C(C)C)C2=O)o1,51.1*,4.0,43.7*,-13.3,.
SMILES,Ba/F3 V617F tox,IEC-6 cytotox,BaF3 tox,KLF5 inhibitor,APP transl inh
CN(C)c1ccc(C(CNC(=O)Cc2cccc3ccccc23)N(C)C)cc1 (stereo not given),.,-6.3,.,-16.9,.
COc1ccc(-c2cc(C)no2)cc1S(=O)(=O)NCCc1ccco1,.,1.8,.,-6.2,.
COc1ccc(-n2c(-c3ccc(Cl)cc3)c[n+]3c2CCc2ccccc2-3)cc1,84.4*,10.1,69.0*,-0.4,-8.3
CCOC(=O)CSc1nc(=O)n2cccc(C)c2n1,4.7,0.9,6.7,-36.7,45.2*
CC(C)(C)c1ccc(/C=N/Nc2cccc(C(=O)O)c2)cc1,-3.5,-2.0,2.8,-120.9,-84.8
Cc1ccc(S(=O)(=O)Nc2ccccc2-c2ccccc2NS(=O)(=O)c2ccc(C)cc2)cc1,-1.6,-2.9,7.7,13.3,-2.8
O=[N+]([O-])c1ccc(Sc2nc3ccccc3o2)c([N+](=O)[O-])c1,21.6,0.3,9.9,-6.3,62.8*
